PubChem BioAssay AID463173 (ICCB-Longwood Screening Facility, Harvard Medical School, 2010)
The campaign covered roughly 52,000 compounds. About 1,700 (3.3%) were called active. Only a selection was taken, and actives are over-represented in it overall. Unmarked numbers belong to inactive results. No stated cut-off is given here; in the data, active means survival mostly below about 52% (no sharp cut-off); inactive means mostly above about 56%.

Tested on: Wild type
Assay: S. aureus survival, RN4220 and DeltatarO strains – OD600, teichoic acid synthesis inhibitors, primary screen (AID 463173)
Conditions: S. aureus RN4220 wild type/DeltatarO growth, OD600, 18 h, hits give low values, screened at 18.75 µg/mL (by protocol)

| Compound | survival |
| --- | --- |
| CC(C)CCNC(=O)C(=O)Nc1c2c(nn1-c1ccccc1)CS(=O)(=O)C2 | 90% |
| Cc1ccc(-c2cc(C(=O)Oc3ccc(C#N)cc3)no2)cc1 | 88% |
| Cc1cccc(NC(=O)CCn2nc(C)c3c(C)n(-c4ccccc4)nc3c2=O)c1C | 65% |
| COCCNc1ccc2cc(S(=O)(=O)N3CCCCC3)ccc2n1 | 56% |
| O=C(c1ccc2c(c1)N(Cc1ccc(Cl)cc1)C(=O)c1ccccc1S2(=O)=O)N1CCc2ccccc21 | 147% |
| CCOC(=O)c1c(C)oc2nc(C)nc(Nc3cc(C)ccc3OC)c12 | 85% |
| CCOC(=O)c1cccc(NC(=O)N2Cc3ccccc3Oc3ncccc32)c1 | 81% |
| O=C(c1ccc2c(Cl)c3c(nc2c1)CCCC3)N1CCN(c2ccccc2)CC1 | 0% (active) |
| Cc1cc(NC(=O)c2ccc(Cl)c(Cl)c2)ccc1NC(=O)c1ccco1 | 95% |
| CCCn1c2ccccc2c2cnn(CC(=O)NCCc3ccc(OCC)c(OCC)c3)c(=O)c21 | 76% |
| CCc1ccc(C(=O)CC2(O)C(=O)N(Cc3ccc(C)cc3)c3ccccc32)cc1 (stereo unspecified) | 48% |
| COc1ccc(CCNC(=O)c2ccc(Cn3c(=O)c4ccccc4n(Cc4ccccc4Cl)c3=O)cc2)cc1OC | 95% |
| O=C(Cn1nnc2sc3c(c2c1=O)CCCC3)Nc1ccc(F)c(Cl)c1 | 33% |
| CCc1nc2sc3c(N4CCCCC4)ncnc3c2c2c1CCCC2 | 136% |
| COc1ccc(CNC(=O)CCCn2nc(C)c3c(C)n(-c4ccc(C)cc4)nc3c2=O)cc1OC | 71% |
| Cc1ccc(NCc2cc3cc4c(cc3n(CC(=O)Nc3ccc(C)cc3)c2=O)OCCO4)cc1 | 0% (active) |
| Cc1ccc(S(=O)(=O)c2nc(-c3ccccc3F)oc2N2CCCCC2)cc1 | 17% (active) |
| CC(C)(C)c1ccc(OCc2nc3ccccc3n2CCOc2ccccc2)cc1 | 7% (active) |
| Cc1cccc(NC(=O)c2sc3nc4c(cc3c2N)CCCCCC4)c1C | 121% |
| COc1ccc(CNC(=O)Cc2c(C)c3cc4c(C)coc4cc3oc2=O)cc1 | 88% |
| Cc1cn(C)c(CC(=O)NCc2cccc(Cl)c2)c1C(=O)O | -3% (active) |
| Cc1ccc(CNc2cc(C)nc3nc(-c4ccc(C)cc4)nn23)cc1 | 66% |
| N#Cc1c(/N=C/N2CCCCC2)sc2c1CCCC2 | 89% |

| Compound | survival |
| --- | --- |
| CCC1CN(C(=O)C2CCN(S(=O)(=O)c3c(C)noc3/C=C/c3ccccc3F)CC2)c2cc(Cl)ccc2O1 (stereo unspecified) | 71% |
| COc1cccc(/C=N/NC(=O)COc2c(C)cccc2C)c1O | 113% |
| Cc1ccc(CNS(=O)(=O)c2cc(Br)cc3c2N(C(=O)C2CC2)CC3)cc1 | 66% |
| CCc1ccc(Sc2cc(C(=O)NCCCN3CCC(C)CC3)c3ccccc3n2)cc1 | 68% |
| CCOC(=O)c1ccc(CN(Cc2ccc(OC)cc2)S(=O)(=O)c2cccc(C(F)(F)F)c2)cc1 | 73% |
| CCOC(=O)N1CCC2(CC1)OC(=O)C(C)=C2C(=O)NCc1cccc(OC)c1 | 131% |
| CCCCN1C(=O)C(O)(CC(=O)c2ccc(C)cc2C)c2cc(Br)ccc21 (stereo unspecified) | 1% (active) |
| CCOC(=O)c1ccccc1NC(=O)CSc1nc(=O)[nH]c2c1CCC2 | 77% |
| COc1ccc(Cn2nnc3c(=O)[nH]c(C4CCN(C(=O)c5ccc(C)cc5)CC4)nc32)cc1OC | 53% |
| Cc1ccc(CCNC(=O)c2ccc(CSCc3ccccc3Cl)o2)cc1 | 72% |
| COc1ccc(-c2nn3c(=O)cc(CN4CCN(C(=O)/C=C/c5ccccc5)CC4)nc3s2)cc1 | 72% |
| COc1ccc(-c2cc(C(=O)Oc3ccc(C)cc3)c3cc(C)ccc3n2)cc1 | 22% |
| CCOc1cccc(C(=O)Nc2ccc(-c3nc4cc(C)cc(C)c4o3)cc2)c1 | 82% |
| CC(=O)N1c2ccccc2C(=O)C1N1CCN(c2cc(Cl)ccc2C)CC1 (stereo unspecified) | 138% |
| CC(C)c1ccc(NC(=O)CN2C(=O)C3(SCC(=O)N3c3ccc(F)cc3)c3ccccc32)cc1 (stereo unspecified) | 58% |
| COc1ccc(N2CCN(c3ncnc4c3nnn4C)CC2)cc1 | -2% (active) |
| CCOc1ccc(-n2c(SCC(=O)N3CCCCC3)nc3c([nH]c4ccccc43)c2=O)cc1 | 94% |
| Cc1cc(N2CCC(C)CC2)nc2ccc(NC(=O)/C=C/c3cccc(Cl)c3)cc12 | 69% |
| Cc1ccc(CN2CCCN(CC(=O)Nc3ccc(C)cc3C)S2(=O)=O)cc1 | 85% |
| COc1cccc(Cn2c(CNC(=O)C(C)C)nc3cccnc32)c1 | 80% |
| Cc1ccc2c(c1)C(=O)C(=O)N2Cc1ccc(OCCC(C)C)cc1 | 79% |
| Fc1ccc(Nc2c(-c3ccccn3)nc3ccc(Cl)cn23)cc1 | 73% |
| Cc1cc(N2CCCC(O)C2)n2nc(C)c(-c3ccc(F)cc3)c2n1 (stereo unspecified) | 120% |

| Compound | survival |
| --- | --- |
| O=C(O)c1ccc(-c2ccc(/C=N/N3C(=O)C4C(C3=O)C3C=CC4C34CC4)o2)cc1 (stereo unspecified) | 110% |
| O=C(CSc1ccc(-c2ccc(F)cc2)nn1)N1CCOCC1 | 112% |
| Cc1ccc(NC(=O)Cn2c(=O)n(Cc3nc(C)no3)c(=O)c3cc4c(cc32)OCO4)cc1 | 90% |
| Cc1ccc(S(=O)(=O)Cc2nc(-c3ccc(C(=O)NCCCOC(C)C)cc3)oc2C)cc1 | 75% |
| COc1ccc(CNc2nc3c(-c4ccccc4)nnn3c3ccccc23)cc1 | 90% |
| N#Cc1c(-n2ncnc2-c2ccc(Br)cc2)sc2c1CCCCC2 | 2% (active) |
| Cc1ccc(Cl)cc1N1CCN(CCCNC(=O)c2nnc(Cc3cccc(Cl)c3)o2)CC1 | 12% (active) |
| Cc1cn(C)c(CC(=O)N2CCN(c3ccccc3F)CC2)c1C(=O)O | 69% |
| COc1cc(N(C(=O)c2ccco2)C(C(=O)NC2CCCC2)c2ccc(C)cc2)ccc1-n1cnnn1 (stereo unspecified) | 105% |
| O=C(NCc1ccccc1)C(=O)NCC(c1ccco1)S(=O)(=O)c1ccccc1 (stereo unspecified) | 67% |
| CS(=O)(=O)c1oc(-c2ccc(F)cc2)nc1S(=O)(=O)c1ccc(Cl)cc1 | -1% (active) |
| Cc1ccc(-n2nc(C)c3c(C(=O)Nc4ccc(Br)c(C)c4)cc(C)nc32)cc1 | 78% |
| Cc1ccc(NC(=O)Cc2c(C(=O)O)c(C)cn2C)cc1Cl | 87% |
| CC1CCCN(c2nc3c(-c4ccc(Cl)cc4)nnn3c3ccccc23)C1 (stereo unspecified) | 83% |
| O=c1[nH]cc(COCC(F)(F)C(F)F)c(=O)[nH]1 | 111% |
| CCN(C(=O)C(NS(=O)(=O)c1cccc2nsnc12)c1ccccc1)c1ccccc1 (stereo unspecified) | 117% |
| COc1ccc2c(c1)c1c(c(=O)n(Cc3ccccc3)c(=O)n1CC(=O)Nc1c(C)cccc1C)n2C | 81% |
| COC(=O)CSc1nc(-c2ccccc2)cc(C(F)(F)F)n1 | 111% |
| Cc1cc(SCC(=O)Nc2nsc(-c3ccc(C(C)(C)C)cc3)n2)nc2ccccc12 | 7% (active) |
| CCc1cccc(NC(c2nnc(-c3ccccc3)o2)c2ccc(F)cc2Cl)c1 (stereo unspecified) | 70% |
| COc1cccc(Nc2nc(-c3ccccc3)c3cc(C)ccc3n2)c1 | 9% (active) |
| Cc1cccc(C)c1OC(=O)CSc1nnc(-c2cccs2)o1 | 83% |
| O=C(CCc1nnc2n(Cc3ccccc3Cl)c(=O)c3ccccc3n12)Nc1ccc(F)c(F)c1 | 89% |

| Compound | survival |
| --- | --- |
| COc1ccc(-c2nc3ccccc3o2)cc1NC(=O)C(C)Oc1ccc(Cl)cc1Cl (stereo unspecified) | 8% (active) |
| CCC(=O)C1=C(c2ccc(OC)c(OC)c2)N(C(=O)CC)n2c(nnc2-c2ccc(C)cc2)S1 | 74% |
| O=C(CCCn1c(=O)[nH]c2ccc(Br)cc2c1=O)N1CCN(c2cccc(Cl)c2)CC1 | 6% (active) |
| Cc1ccccc1CN1CCCN(CC(=O)Nc2c(C)cccc2C)S1(=O)=O | 66% |
| CCS(=O)(=O)N1CC(=O)N(c2cccc(C)c2C)C(C)(C(=O)NC2CCCCC2)C1 (stereo unspecified) | 89% |
| Cc1c(Cl)cccc1-n1ncc(C(=O)NC2CCCC2)c1C1CCN(C(=O)OC(C)(C)C)CC1 | 66% |
| Cc1ccc(C(=O)ON=C2CCN(C)CC2)cc1 | 108% |
| COc1ccc(NC(c2ccc(F)cc2)c2nnc(-c3ccccc3Cl)o2)cc1Cl (stereo unspecified) | 88% |
| Cc1ccc(C)n1-c1c(C(=O)NCCC(C)C)sc2ncccc12 | 79% |
| COc1cc(OC)c(Nc2nc3ccccc3c3nncn23)cc1Cl | 136% |
| COc1ccc(-n2c(SCC(=O)N3CCC(C)CC3)nc3c([nH]c4ccccc43)c2=O)cc1 | 79% |
| COc1nc(C)ccc1-c1noc(-c2ccccc2)n1 | 100% |
| CCOc1ccccc1NC(=O)NCCn1c(=O)oc2ccc(C)cc21 | 79% |
| O=C(Cn1c(-c2cccs2)cc2ccccc21)NCCCN1CCN(c2ccc(F)cc2)CC1 | 136% |
| Cc1oc(-c2cccc(Cl)c2)nc1CS(=O)(=O)CC(=O)NCc1ccccc1Cl | 75% |
| O=c1c2c3c(sc2nnn1Cc1ccc(Br)cc1)CCCC3 | 28% |
| CCCS(=O)(=O)Nc1cccc(-c2cn3ccsc3n2)c1 | 159% |
| O=C1N/C(=N\S(=O)(=O)Cc2ccccc2)S/C1=C\c1ccco1 | 106% |
| CCOc1ccc(NC(=O)c2ccc(F)c(S(=O)(=O)N(CC)Cc3ccccc3)c2)cc1 | 77% |
| Brc1ccc(-c2nc(N3CCN(c4ccccc4)CC3)c3ccccc3n2)cc1 | 127% |
| CCc1ccc(S(=O)(=O)c2cnc3ccc(OC)cc3c2N2CCCC(C)C2)cc1 (stereo unspecified) | 2% (active) |
| CCOc1ccc(-c2nc(CSCC(=O)N3CCN(c4ccc(F)cc4)CC3)c(C)o2)cc1 | 113% |
